Records with an inconclusive call do not appear. Entries that show only a call come without a potency. Calls of active or inactive are those of the source. Calls follow the shape of the dose curve; as a rule, active = well fitted inhibition curve with a large enough effect; inconclusive = small, poorly fitted or top-dose-only effect; inactive = flat fitted curve, though single readings scatter.

Potency data for 40 molecules are collected here from PubChem BioAssay AID493169 (National Center for Advancing Translational Sciences (NCATS), 2011).
Potency is read from the fitted curve at half-maximal effect.

A short description of the assay: CHOP2 Reporter Counterscreen Assay for Inhibitors of Ubiquitin-specific Protease USP2a.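 Also: activated enterokinase alone at 50 pM in a cell-free format rather than USP2a or CHOP2; nearly all actives have a fitted effect of over 55% in size.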 The conditions noted are these: purified enterokinase, fluorogenic substrate, 485/531 nm; series mostly up to 38.3 µM. The method, boiled down: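 Cell-free counterscreen with pre-activated enterokinase alone (50 pM final) in 20mM Tris-HCl pH 8.0, 2mM CaCl2, 2mM beta-mercaptoethanol, 0.05% CHAPS; compound preincubation 30 min RT, reporter substrate 25nM final, fluorescence read after 10 min (Ex 485/Em 531).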
Regarding `CCOC(=O)N1CCC(NC(=O)c2ccc(OC)c(CN3CC(=O)N4CCCC4C3=O)c2)CC1` (stereo not given), the Potency entry was “inactive”.

Consider `O=C(Nc1ccc(C2=NCCN2)cc1)c1ccc(C(=O)Nc2ccc(C3=NCCN3)cc2)c([N+](=O)[O-])c1`, for which the Potency was 7.94 µM (active).

As for `O=[N+]([O-])c1cc(-c2ccc(/C=N\n3cnnc3)o2)cc([N+](=O)[O-])c1`, the Potency is 10 µM (active).

In the case of `CC(C)n1c(/C=C/[C@H](O)C[C@H](O)CC(=O)O)c(-c2ccc(F)cc2)c2ccccc21`, the Potency entry was “inactive”.

As for `Cc1ccc2nc(NCCCNC(=O)c3cnccn3)c(C#N)cc2c1`, the Potency entry is “inactive”.

`CCCc1nc(SCC(N)=O)[nH]c(=O)c1CC`: the Potency result was “inactive”.

For `Cc1ccc(C(=O)N/C(=C/c2ccco2)C(=O)Nc2cccc(C(=O)O)c2)cc1`, the Potency was 10 µM (active).

`O=C1NC(=Nc2ccc3ccccc3c2)S/C1=C/c1ccco1`: the Potency is 10 µM (active).

As to `COc1ccc(NC(=S)NC(=O)/C=C/c2ccco2)cc1`, the Potency entry was “inactive”.

In the case of `COc1ccc(CCn2c(O)cc3nn(-c4nc5ccccc5s4)c(=O)c-3c2C)cc1`, the Potency is 11.2 µM (active).

For `Cc1ccccc1OCCn1nc(C(=O)O)c2ccccc2c1=O`, the Potency entry is “inactive”.

For `CCCCCCCCCC[N+](C)(C)CC/C=C1/c2ccccc2Sc2ccc(Cl)cc21`, the Potency was 7.94 µM (active).

Turning to `CCOc1cc(/C=C2\C(=O)N(c3nc(-c4ccc(Br)cc4)cs3)N=C2c2ccccc2)ccc1O`, the Potency was 4.47 µM (active).

On to `N#CNC(=Nc1cccc(F)c1)SCc1cccc(F)c1`, for which the Potency result is “inactive”.

Take `Cc1ccccc1OCc1nc2ccccc2c(=O)n1N`: the Potency result is “inactive”.

On to `NC(=O)c1ncc(C(F)(F)F)cc1Oc1cccc(F)c1`, for which the Potency result is “inactive”.

In the case of `Cn1nnnc1Sc1ncnc2scc(-c3ccc4c(c3)OCO4)c12`, the Potency entry was “inactive”.

In the case of `Cc1ccc(/C=C2/SC(=S)N(c3ccc(S(=O)(=O)Nc4nccs4)cc3)C2=O)cc1`, the Potency was 12.6 µM (active).

`CCOc1ccc(S(=O)(=O)N(CC(=O)O)c2ccccc2)cc1`: the Potency entry was “inactive”.

Turning to `Cc1cc(NC(=O)c2cccc(S(=O)(=O)N(C)C)c2)n(-c2ccccn2)n1`, the Potency entry was “inactive”.

In the case of `COc1ccc(S(=O)(=O)N(C)CC(=O)Nc2cccc(C(C)=O)c2)cc1Cl`, the Potency result is “inactive”.

`Cc1cc2c(c(=O)n1CC1CCCO1)C(c1ccco1)C(C#N)=C(N)O2` (stereo not given): the Potency entry is “inactive”.

`CCCCNc1nc2ccccc2nc1NS(=O)(=O)c1cccs1`: the Potency result is “inactive”.

On to `COc1cc(NC(=O)COC(=O)CSc2ccccc2F)c(C)cc1[N+](=O)[O-]`, for which the Potency result is “inactive”.

In the case of `NS(=O)(=O)c1ccc(N=Nc2c(O)c(C(=O)O)cc3ccccc23)cc1`, the Potency was 11.2 µM (active).

Consider `CC(C)C(C(=O)O)N1C(=O)/C(=C/C=C/c2ccco2)SC1=S` (stereo not given), for which the Potency was 2 µM (active).

Consider `CN(c1cccc(NC(=O)Nc2cccc(Cl)c2)c1)S(C)(=O)=O`, for which the Potency result was “inactive”.

Regarding `Cc1noc(NS(=O)(=O)c2ccc(N3CC(O)=C(c4ccccc4)C3=N)cc2)c1C`, the Potency entry was “inactive”.

As for `CCCn1nnc(NC(=O)c2cccc(OCC(C)C)c2)n1`, the Potency result is “inactive”.

As to `CCN1C(=O)CSc2ccc(C(=O)NC3CCCCC3)cc21`, the Potency entry was “inactive”.

In the case of `O=C1CCCC2=C1C(c1ccco1)Nc1ccc3ccccc3c12` (stereo not given), the Potency is 7.94 µM (active).

Turning to `O=S(=O)(c1cc(Cl)ccc1Cl)N1CCNCC1`, the Potency result is “inactive”.

For the molecule `O=C(Nn1c(SCc2ccc([N+](=O)[O-])cc2)nc2ccccc2c1=O)c1ccc(F)cc1`, the Potency entry was “inactive”.

For `Cc1ccc(NC(=O)Cn2nc(C)c3ccccc3c2=O)cc1F`, the Potency result was “inactive”.

On to `COc1ccc(C(=O)Nc2ccc(N3CCCC3)cc2)cc1OC`, for which the Potency entry is “inactive”.

Take `COc1ccc(-c2[nH]ncc2/C=C(/C#N)C(=O)NC2CCCCC2)cc1`: the Potency result was “inactive”.

`CCC(CO)Oc1cc(NCc2cccc(C)c2)c2ncn(C(C)C)c2c1` (stereo not given): the Potency result was “inactive”.

Turning to `C[C@](N)(Cc1ccc(O)c(O)c1)C(=O)O`, the Potency result was “inactive”.

For `CC(C)(C)C1C=C(Sc2ccccc2)C(=O)O1` (stereo not given), the Potency entry was “inactive”.

For the molecule `CCCCC(CC)CN=C(N)NC(N)=NCCCCCCN=C(N)NC(N)=NCC(CC)CCCC` (stereo not given), the Potency is 5.62 µM (active).
